Results: PubChem BioAssay (NCI)
The panel holds about 83,000 compounds, 20% with a hit somewhere; the sample as a whole holds those more often.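 Results are percent growth after 48 hours of single-concentration exposure. 100 means growth as in untreated cells, lower positive values show inhibition; negative values down to -100 show cell death.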 The source made the active and inactive calls. Rule for the calls: active = growth percent below 10; inactive = the rest.

How the values were obtained:
Assay in all cases: NCI-60 one-dose screen, 48 h (100 = growth as untreated, 0 = no growth, -100 = all killed)
Conditions in all cases: 10 µM
[1] = tested on: RPMI-8226 leukemia
[2] = tested on: OVCAR-8 ovarian
[3] = tested on: OVCAR-5 ovarian
[4] = tested on: OVCAR-4 ovarian
[5] = tested on: SK-OV-3 ovarian
[6] = tested on: IGROV1 ovarian
[7] = tested on: OVCAR-3 ovarian
[8] = tested on: HS 578T breast
[9] = tested on: NCI/ADR-RES ovarian
[10] = tested on: T-47D breast

Measured: growth

COC(=O)C1=NNC(=S)N(c2cc(C)[nH]n2)C(=O)C1
inactive: [1] 98.5% | [2] 101% | [3] 108% | [4] 104% | [5] 97.9% | [6] 99.9% | [7] 108% | [8] 105% | [9] 99% | [10] 90.2%

CC(C)=CCc1cc(O)cc2c1OC(C=C(C)C)C1=C2C(=O)C2=C(C1=O)S(=O)(=O)CCN2 (stereo not given)
inactive: [1] 51.4% | [2] 10.8% | [3] 152% | [5] 84.7% | [8] 70.3% | [9] 91.7%
active: [4] 5.54% | [6] -0.954% | [7] 0.638% | [10] -0.36%

Cc1ccc(C(=O)Nc2cccc(F)c2)cc1NC(=O)C1(c2ncnc3[nH]ccc23)CC1
inactive: [1] 83.2% | [2] 89.7% | [3] 83.6% | [4] 101% | [5] 91.1% | [6] 90.3% | [7] 103% | [8] 74% | [9] 92% | [10] 74.1%

COc1ccc2c(c1)sc1nc(-c3ccccc3)c(-c3cccnc3)n12
inactive: [1] 79% | [2] 104% | [3] 110% | [4] 88.1% | [5] 108% | [6] 94.7% | [7] 113% | [8] 99.7% | [9] 96.4% | [10] 93.3%

COc1ccc(-c2nn(-c3cccc(NC(=O)c4cc(C(F)(F)F)cc(C(F)(F)F)c4)c3)cc2-c2ccncc2)cc1Cl
inactive: [1] 47.7% | [2] 66.4% | [3] 87.4% | [4] 76.4% | [5] 75.2% | [6] 77.2% | [7] 54.1% | [8] 71.5% | [9] 59.9% | [10] 51.5%

CC(=O)N(C)c1ccc(Nc2ccc(Nc3ccc(N(C)C(C)=O)cc3)c3c2C(=O)c2ccccc2C3=O)cc1
inactive: [1] 53.5% | [2] 71.2% | [3] 97.1% | [4] 63.7% | [5] 78.2% | [6] 32.6% | [7] 78.7% | [8] 58.3% | [9] 86% | [10] 54.7%

CNc1ncc(-c2ccc(C(F)(F)F)cc2)c(NC2CCCCCC2)n1
inactive: [1] 32.1% | [2] 84.2% | [3] 88.8% | [4] 70.1% | [5] 83% | [6] 63.9% | [7] 78.2% | [8] 99.6% | [9] 65.2% | [10] 45.8%

COc1ccc(NC(=O)Cc2nc3nc4sc(C)c(C)c4c(=O)n3[nH]2)cc1
inactive: [1] 90.5% | [2] 101% | [3] 108% | [4] 113% | [5] 104% | [6] 101% | [7] 115% | [8] 107% | [9] 103% | [10] 96.2%

Cc1cccc(Cl)c1NC(=O)c1ccc2nc(NC(=O)NC3CCN(C)CC3)sc2c1
inactive: [1] 87.7% | [2] 94.6% | [3] 71.1% | [4] 99.5% | [5] 61.8% | [6] 86% | [7] 116% | [8] 48.6% | [9] 106% | [10] 66%

Cc1cc2c(C)c3cc(C)c(N)cc3nc2cc1N
active: [1] 0.782% | [2] -6.68% | [4] -2.48% | [6] -1.9% | [10] -2.32%
inactive: [3] 12.3% | [5] 13.3% | [7] 14.9% | [8] 15.6% | [9] 69.2%

CN(C)CCNC(=O)c1cccn2c(=O)c3cc4ccccc4cc3nc12
inactive: [3] 29.6% | [5] 19.5% | [6] 19.3%
active: [1] -29.2% | [2] -9.49% | [4] -3.24% | [7] -15.3% | [8] -14.5% | [9] 5.94% | [10] 5.57%

CCCCCCN(CCCCCC)CC(O)c1ccc2c3c(cccc13)CC2 (stereo not given)
inactive: [1] 27.5% | [2] 68.4% | [3] 48.9% | [4] 72.4% | [5] 69.9% | [6] 39.4% | [7] 80.6% | [8] 69.1% | [9] 56.5% | [10] 30.2%

Cc1cccc2c1O/C(=C\c1ccc([N+](=O)[O-])o1)C2=O
inactive: [5] 45.1% | [9] 10.5%
active: [1] -34.7% | [2] -7.67% | [3] -20.8% | [4] -82.4% | [6] -34.7% | [7] -85.7% | [8] -23.2% | [10] -26%

COc1cccc(C(=O)Nc2ccc(CN3CCc4nc5cc(OC)c(OC)cc5cc43)cc2)c1
inactive: [1] 40% | [2] 46.8% | [3] 64.8% | [4] 57.1% | [5] 74.2% | [6] 31.8% | [7] 53.1% | [8] 61.2% | [9] 47.1% | [10] 32.4%

CCCCCCCCCCCC[n+]1ccc(C(N)=O)cc1
active: [1] -6.05% | [6] -18.7%
inactive: [2] 16.1% | [3] 20.5% | [4] 48.8% | [5] 45.5% | [7] 23.2% | [8] 31.3% | [9] 103% | [10] 38.8%

COc1ccc(/C=C2/CN(C(=O)c3ccccc3F)C/C(=C\c3ccc(OC)cc3)C2=O)cc1
active: [1] -19%
inactive: [2] 19% | [3] 106% | [4] 61.3% | [5] 76.7% | [6] 30.6% | [7] 26.9% | [8] 38.9% | [9] 50.4% | [10] 62.7%

CN1CCC(CNc2cc(C3(C(=O)Nc4cc(C(=O)Nc5ccc(Cl)c(C(F)(F)F)c5)ccc4F)CC3)ncn2)CC1
active: [1] -32%
inactive: [2] 44.3% | [3] 71.6% | [4] 81.1% | [5] 45.9% | [6] 54.8% | [7] 29.4% | [8] 13.6% | [9] 86.7% | [10] 63.7%

N=C(N)c1ccc(-c2ccc(-c3cccs3)s2)cc1
inactive: [3] 67% | [5] 65.9% | [6] 94.9% | [7] 36.7% | [8] 104% | [9] 56.1% | [10] 55.1%
active: [1] -30.9% | [2] -14% | [4] -19.8%

COc1ccc(Nc2cc(C)nc(NCCCNc3ccnc4cc(Cl)ccc34)n2)cc1
inactive: [3] 18.3% | [6] 29.7% | [9] 29%
active: [1] -58.8% | [2] -8.6% | [4] 4% | [5] -25.3% | [7] -82.1% | [8] -53.9% | [10] -94.7%

COc1cc(C(=O)N2CCN(c3ccccc3OC)CC2)c(N)cc1OCCCN1CCN(c2ccccc2OC)CC1
inactive: [1] 56.4% | [2] 101% | [3] 81.6% | [4] 77.7% | [5] 75.4% | [6] 77.6% | [7] 77.7% | [8] 99% | [9] 80.1% | [10] 50.9%

Nc1ccccc1NC(=O)CCCCC(=O)Nc1ccc2c(c1)/C(=C/c1ccc[nH]1)C(=O)N2
inactive: [1] 56.2% | [2] 78.5% | [3] 96.5% | [4] 52.1% | [5] 72.5% | [6] 59.8% | [7] 65.8% | [8] 52.3% | [9] 107% | [10] 59.6%

COc1ccc(-c2nn(-c3cccc(NC(=O)Nc4cccc(C(F)(F)F)c4)c3)cc2-c2ccncc2)cc1Cl
inactive: [3] 56.1% | [4] 18.1% | [5] 20.4% | [6] 14.5% | [8] 32.5%
active: [1] -11% | [2] -4.63% | [7] 3.89% | [9] 0.659% | [10] -6.95%

Oc1[nH]c2cc(Cl)ccc2c1/C=c1/ccc2c(c1)N=C(c1cc(F)cc(F)c1)N=2
inactive: [2] 30.5% | [3] 75.5% | [4] 48.8% | [6] 43% | [8] 17.3% | [10] 30.9%
active: [1] -4.53% | [5] 1.53% | [7] -50.4% | [9] 2.67%

COc1ccc(-c2nn(-c3cccc(NC(=O)Nc4ccc(Cl)c(C(F)(F)F)c4)c3)cc2-c2ccncc2)cc1Cl
active: [1] -19.2% | [2] 1.48% | [7] -2.03% | [9] 9.26% | [10] -6.17%
inactive: [3] 39.8% | [4] 21.7% | [5] 16.7% | [6] 15.7% | [8] 33.8%

O=C(Nc1nc2ccc(F)cc2s1)c1cc(-c2ccc(F)cc2)n2nc(-c3ccccc3)cc2n1
inactive: [1] 97.7% | [2] 38.6% | [3] 107% | [4] 17.9% | [5] 86.4% | [6] 122% | [7] 82.8% | [8] 73.3% | [9] 53% | [10] 75.2%

N#CC1=C(Nc2ccccc2Cl)SC(c2ccccc2O)NC1=O (stereo not given)
inactive: [1] 97.1% | [2] 111% | [3] 105% | [4] 111% | [5] 116% | [6] 102% | [7] 127% | [8] 116% | [9] 110% | [10] 111%

COc1ccc(S(=O)(=O)NCCCNc2nccc(-c3c(-c4ccc(F)cc4)nc4sccn34)n2)cc1
inactive: [1] 47.8% | [2] 41.9% | [3] 92.6% | [4] 77.3% | [5] 74.5% | [6] 30.2% | [7] 74.9% | [8] 83% | [9] 53.3% | [10] 24.2%
